Here are results for 28 compounds from PubChem BioAssay (Tox21).

Test [1] concerns the target Cytochrome P450 2D6 (Homo sapiens) (UniProt P10635). In words: Cytochrome P450 Family 2 Subfamily D Member 6 (CYP2D6) small molecule antagonists: luciferase reporter qHTS assay (AID 1671196). Further: nearly all actives have a fitted effect of over 50% in size. Further: potency means the concentration at half of the fitted maximal effect. To be noted: P450-Glo CYP2D6 enzyme assay, luciferin luminescence, 1 h; series mostly up to 115 µM. The method in brief:
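Test chemicals meet CYP2D6 plus proluciferin substrate (10 min, RT); NADPH regenerating solution then drives turnover for 1 h. Detection reagent halts the reaction; luminescence measured after 20 min.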
(In a reporter assay the amount or activity of a reporter protein is the signal.)

In test [2] the target is Cytochrome P450 2C19 (Homo sapiens) (UniProt P33261). The experiment in a line: Cytochrome P450 Family 2 Subfamily C Member 19 (CYP2C19) small molecule antagonists: luciferase reporter qHTS assay (AID 1671197). Further: nearly all actives have a fitted effect of over 65% in size. Further: potency means the concentration at half of the fitted maximal effect. The note with it: P450-Glo CYP2C19 enzyme, luciferin luminescence, 1 h; series mostly up to 115 µM. The method in brief:
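Light output is proportional to CYP2C19 activity: proluciferin substrate is converted to luciferin, then detected by a luciferin detection reagent that also stops the 1 h, 37C NADPH-driven reaction. Ketoconazole serves as positive control.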

In test [3] the target is Cytochrome P450 1A2 (Homo sapiens) (UniProt P05177). The experiment in a line: Cytochrome P450 Family 1 Subfamily A Member 2 (CYP1A2) small molecule antagonists: luciferase reporter qHTS assay (AID 1671199). Further: nearly all actives have a fitted effect of over 50% in size. Further: potency means the concentration at half of the fitted maximal effect. To be noted: P450-Glo CYP1A2 enzyme, luciferin luminescence, 1 h; series mostly up to 115 µM. The method in brief: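 Steps: enzyme-substrate mix dispensed; test compounds and furafylline control pinned in; 10 min room temperature; NADPH regeneration solution added, 1 h; reaction stopped with luciferin detection reagent; luminescence read after 20 min.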

The target of test [4] is Voltage-gated inwardly rectifying potassium channel KCNH2 (Homo sapiens) (UniProt Q12809). In words: Human Ether-a-go-go-Related Gene (hERG) channel small molecule antagonists: fluorescence cell-based qHTS assay (AID 1671200).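 Further: hERG-expressing U2OS cells given a thallium stimulus after FluxOR II dye loading; nearly all actives have a fitted effect of over 50% in size.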 To be noted: hERG-U2OS cells, FluxOR thallium flux fluorescence; series mostly up to 76.8 µM. The method in brief:
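Read-out: thallium influx as a surrogate for potassium, tracked as fluorescence (480 nm ex/540 nm em) every second for 2 min after Stimulus Buffer addition in dye-loaded hERG-U2OS cells.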

The target of test [5] is Cytochrome P450 3A4 (Homo sapiens) (UniProt P08684). In words: Cytochrome P450 Family 3 Subfamily A Member 4 (CYP3A4) small molecule antagonists: luciferase reporter qHTS assay (AID 1671201). Further: nearly all actives have a fitted effect of over 50% in size. Further: potency means the concentration at half of the fitted maximal effect. The note with it: P450-Glo CYP3A4 enzyme, luciferin luminescence, 1 h; series mostly up to 115 µM. The method in brief: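 Luminescent readout (RLU) proportional to CYP3A4 activity, from luciferin generated off a proluciferin substrate. Enzyme–substrate mix plus compound 10 min at room temp, NADPH regeneration 1 h, detection reagent 20 min.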

Test [6] deals with Cytochrome P450 2C9 (Homo sapiens) (UniProt P11712). In words: Cytochrome P450 Family 2 Subfamily C Member 9 (CYP2C9) small molecule antagonists: luciferase reporter qHTS assay (AID 1671198). Further: nearly all actives have a fitted effect of over 50% in size. Further: potency means the concentration at half of the fitted maximal effect. To be noted: P450-Glo CYP2C9 enzyme assay, luciferin luminescence; series mostly up to 115 µM. The method in brief: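 Enzyme-substrate mix preincubated with compound 10 min at room temperature; reaction started with NADPH regeneration solution, 1 h 37C. Luminescent luciferin product read after 20 min detection reagent.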

Records with an inconclusive call do not appear. A number with no mark means an inactive call. Activity calls are given as the source filed them. The call rests on the fitted dose curve; in most records, active means well fitted curve in the direction sought with a large enough effect in the repeat runs; inconclusive means weak or mixed curves; inactive means no such curve, though single readings can be large; an effect the other way counts as inactive or inconclusive.

Chain of Cytochrome P450 2C9 (Homo sapiens) (P11712 whole entry, looked up): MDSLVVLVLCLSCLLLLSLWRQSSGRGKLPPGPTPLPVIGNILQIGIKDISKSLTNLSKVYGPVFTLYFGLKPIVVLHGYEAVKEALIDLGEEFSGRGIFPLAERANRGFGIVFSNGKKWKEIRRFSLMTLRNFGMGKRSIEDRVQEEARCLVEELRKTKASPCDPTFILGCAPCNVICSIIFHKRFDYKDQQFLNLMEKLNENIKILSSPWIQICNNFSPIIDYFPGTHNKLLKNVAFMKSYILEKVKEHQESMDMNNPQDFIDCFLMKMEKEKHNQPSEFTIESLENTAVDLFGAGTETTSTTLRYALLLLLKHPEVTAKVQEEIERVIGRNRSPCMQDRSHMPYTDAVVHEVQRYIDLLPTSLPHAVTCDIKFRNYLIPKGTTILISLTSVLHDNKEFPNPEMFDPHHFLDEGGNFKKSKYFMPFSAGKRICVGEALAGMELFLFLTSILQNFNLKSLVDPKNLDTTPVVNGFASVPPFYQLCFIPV
Chain of Cytochrome P450 1A2 (Homo sapiens) (P05177 whole entry, looked up): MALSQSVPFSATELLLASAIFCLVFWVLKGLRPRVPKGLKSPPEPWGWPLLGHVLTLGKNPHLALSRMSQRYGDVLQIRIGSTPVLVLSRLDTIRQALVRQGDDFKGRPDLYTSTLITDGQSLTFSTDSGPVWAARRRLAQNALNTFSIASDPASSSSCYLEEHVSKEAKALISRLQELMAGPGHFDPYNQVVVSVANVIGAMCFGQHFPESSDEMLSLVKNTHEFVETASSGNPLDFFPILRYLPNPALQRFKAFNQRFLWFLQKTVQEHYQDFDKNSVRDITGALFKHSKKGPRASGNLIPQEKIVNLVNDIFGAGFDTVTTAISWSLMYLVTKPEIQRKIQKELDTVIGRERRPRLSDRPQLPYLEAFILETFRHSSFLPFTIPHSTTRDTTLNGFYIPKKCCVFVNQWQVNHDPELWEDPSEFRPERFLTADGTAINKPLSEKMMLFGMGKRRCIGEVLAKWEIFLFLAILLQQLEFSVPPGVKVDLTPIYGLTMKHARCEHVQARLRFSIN
Chain of Cytochrome P450 3A4 (Homo sapiens) (P08684 whole entry, looked up): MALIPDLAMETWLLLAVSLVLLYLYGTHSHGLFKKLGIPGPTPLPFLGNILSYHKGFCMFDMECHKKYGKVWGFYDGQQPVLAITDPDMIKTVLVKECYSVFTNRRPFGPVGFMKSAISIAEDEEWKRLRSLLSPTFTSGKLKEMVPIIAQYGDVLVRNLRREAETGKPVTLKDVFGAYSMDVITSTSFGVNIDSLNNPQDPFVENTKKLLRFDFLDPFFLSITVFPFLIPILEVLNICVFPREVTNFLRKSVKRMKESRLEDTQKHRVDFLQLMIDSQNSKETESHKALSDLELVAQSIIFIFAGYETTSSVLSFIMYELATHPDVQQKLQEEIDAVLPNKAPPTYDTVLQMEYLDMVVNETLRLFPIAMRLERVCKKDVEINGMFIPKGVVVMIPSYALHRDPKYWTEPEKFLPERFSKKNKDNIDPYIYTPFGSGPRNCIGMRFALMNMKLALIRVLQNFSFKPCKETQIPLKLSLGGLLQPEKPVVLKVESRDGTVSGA
Chain of Cytochrome P450 2D6 (Homo sapiens) (P10635 whole entry, looked up): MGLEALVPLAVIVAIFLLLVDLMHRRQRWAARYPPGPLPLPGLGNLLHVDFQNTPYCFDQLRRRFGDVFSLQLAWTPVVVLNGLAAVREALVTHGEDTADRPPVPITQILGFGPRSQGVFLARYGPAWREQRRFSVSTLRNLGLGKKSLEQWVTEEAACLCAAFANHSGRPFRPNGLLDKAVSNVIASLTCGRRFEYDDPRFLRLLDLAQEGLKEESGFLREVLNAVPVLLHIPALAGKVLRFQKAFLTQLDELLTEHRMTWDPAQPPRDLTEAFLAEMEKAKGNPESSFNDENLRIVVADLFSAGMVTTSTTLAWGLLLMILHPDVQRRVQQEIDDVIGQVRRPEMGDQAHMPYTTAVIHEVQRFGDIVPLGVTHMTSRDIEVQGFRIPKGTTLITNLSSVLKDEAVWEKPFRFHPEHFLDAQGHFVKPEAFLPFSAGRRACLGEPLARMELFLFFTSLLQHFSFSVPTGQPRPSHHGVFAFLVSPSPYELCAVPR
Chain of Voltage-gated inwardly rectifying potassium channel KCNH2 (Homo sapiens) (Q12809 whole entry, looked up): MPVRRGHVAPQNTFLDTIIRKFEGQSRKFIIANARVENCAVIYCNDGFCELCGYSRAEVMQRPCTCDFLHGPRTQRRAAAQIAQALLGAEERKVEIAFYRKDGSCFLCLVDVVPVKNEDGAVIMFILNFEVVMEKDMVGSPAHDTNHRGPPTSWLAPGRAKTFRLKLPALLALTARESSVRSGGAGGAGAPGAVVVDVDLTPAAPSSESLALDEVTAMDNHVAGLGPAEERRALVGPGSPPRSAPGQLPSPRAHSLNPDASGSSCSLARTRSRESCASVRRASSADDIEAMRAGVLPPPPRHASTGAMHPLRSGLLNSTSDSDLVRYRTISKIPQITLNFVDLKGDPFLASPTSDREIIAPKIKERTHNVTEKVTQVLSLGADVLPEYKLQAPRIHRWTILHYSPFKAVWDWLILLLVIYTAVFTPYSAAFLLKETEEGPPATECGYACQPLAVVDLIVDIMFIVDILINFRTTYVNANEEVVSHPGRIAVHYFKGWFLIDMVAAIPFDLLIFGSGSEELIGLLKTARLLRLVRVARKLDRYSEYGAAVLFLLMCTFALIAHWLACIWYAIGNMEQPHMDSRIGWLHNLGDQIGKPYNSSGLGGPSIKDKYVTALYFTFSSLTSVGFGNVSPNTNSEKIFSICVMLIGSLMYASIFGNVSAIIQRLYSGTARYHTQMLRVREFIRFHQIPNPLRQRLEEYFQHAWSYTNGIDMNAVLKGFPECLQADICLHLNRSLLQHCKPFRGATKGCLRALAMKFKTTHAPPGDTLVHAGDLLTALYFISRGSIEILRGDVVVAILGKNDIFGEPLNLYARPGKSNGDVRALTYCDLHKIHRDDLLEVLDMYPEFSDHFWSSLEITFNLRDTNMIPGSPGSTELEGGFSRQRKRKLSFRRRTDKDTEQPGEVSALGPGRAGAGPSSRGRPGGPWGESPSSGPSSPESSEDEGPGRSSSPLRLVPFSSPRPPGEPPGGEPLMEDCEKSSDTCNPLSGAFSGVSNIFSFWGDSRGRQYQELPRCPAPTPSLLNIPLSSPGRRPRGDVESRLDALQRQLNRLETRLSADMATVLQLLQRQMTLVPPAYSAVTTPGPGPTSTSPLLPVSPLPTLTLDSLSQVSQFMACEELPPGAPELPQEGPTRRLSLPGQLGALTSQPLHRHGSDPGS
Chain of Cytochrome P450 2C19 (Homo sapiens) (P33261 whole entry, looked up): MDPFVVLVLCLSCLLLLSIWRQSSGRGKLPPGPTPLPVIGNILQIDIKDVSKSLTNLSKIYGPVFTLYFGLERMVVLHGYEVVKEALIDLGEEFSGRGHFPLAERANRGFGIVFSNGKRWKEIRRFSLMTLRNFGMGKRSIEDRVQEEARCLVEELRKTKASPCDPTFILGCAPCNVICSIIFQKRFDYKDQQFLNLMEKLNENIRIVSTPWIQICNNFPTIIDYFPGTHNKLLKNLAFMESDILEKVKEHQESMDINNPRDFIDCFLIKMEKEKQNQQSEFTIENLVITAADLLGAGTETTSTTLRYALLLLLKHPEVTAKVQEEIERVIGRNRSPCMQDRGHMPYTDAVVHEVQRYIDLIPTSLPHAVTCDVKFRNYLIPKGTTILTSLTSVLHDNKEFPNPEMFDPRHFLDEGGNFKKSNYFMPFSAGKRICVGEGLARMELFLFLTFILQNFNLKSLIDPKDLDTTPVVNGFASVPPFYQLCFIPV

As for `CCCCCCCCC(=O)OCC`, the Potency entry in test [1], in test [2], in test [3], in test [4] and in test [5] was “inactive” in each case.
In the case of `FC(F)(F)c1ccc(Cl)cc1Cl`, the Potency entry in test [1], in test [6], in test [3], in test [4] and in test [5] was “inactive” throughout.
With `Cc1ccccc1N1CCN(CCc2nnc3n2CCCC3)CC1`, the Potency in test [1] is 13.8 µM (active). For the same compound, the Potency entry in test [2], in test [4] and in test [5] was “inactive” throughout.
In the case of `CCCCCCCC[Si](OCC)(OCC)OCC`, the Potency result in test [1], in test [2], in test [3], in test [4] and in test [5] was “inactive” in each case.
With `O=C(O)c1ccccc1C(=O)Nc1ccc(S(=O)(=O)Nc2nccs2)cc1`, the Potency entry in test [1], in test [6], in test [3], in test [4] and in test [5] was “inactive” throughout.
Take `Nc1cc(C(=O)O)ccc1Cl`: the Potency result in test [1], in test [6], in test [3], in test [4] and in test [5] was “inactive” in each case.
With `CCCOCCOCCOCCO`, the Potency entry in test [1], in test [2], in test [4] and in test [5] was “inactive” in each case.
Turning to `CCCC(C)CC` (centres undefined), the Potency result in test [1], in test [6], in test [4] and in test [5] was “inactive” each time. The Potency in test [3] is 35 µM (active).
Consider `C=C(C)C(=O)OCCCCCCOC(=O)C(=C)C`, for which the Potency result in test [1], in test [4] and in test [5] was “inactive” in each case. Further, the figures for the Potency in test [6] and in test [3] were 35.6 µM (active) and 39.9 µM (active), respectively.
`CC(C)c1ccccc1O`: the Potency result in test [1], in test [2], in test [4] and in test [5] was “inactive” in each case.
Consider `CC(C)CCO`, for which the Potency result in test [1], in test [6], in test [3], in test [4] and in test [5] was “inactive” in each case.
On to `CC(=O)/C=C/c1ccco1`, for which the Potency entry in test [1], in test [2], in test [4] and in test [5] was “inactive” each time.
Consider `CC1=NN(c2ccc(S(=O)(=O)O)cc2)C(=O)C1N=Nc1ccccc1` (centres undefined), for which the Potency entry in test [1], in test [2], in test [3], in test [4] and in test [5] was “inactive” each time.
As to `CCC1COC(=O)O1` (centres undefined), the Potency result in test [1], in test [2], in test [4] and in test [5] was “inactive” in each case.
With `C=CC(C)(O)CC/C=C(\C)CC` (centres undefined), the Potency entry in test [1] and in test [4] was “inactive” each time. Also, the Potency was 40 µM (active) in test [2] and 22.5 µM (active) in test [5].
Consider `O=C1CC[C@H](C(=O)N2CCCCC2)N1`, for which the Potency result in test [1], in test [6], in test [3], in test [4] and in test [5] was “inactive” throughout.
With `CC(C)COC(=O)CCCCC(=O)OCC(C)C`, the Potency result in test [1], in test [2], in test [4] and in test [5] was “inactive” throughout. Besides, the Potency in test [3] was 39.9 µM (active).
Regarding `CNC(=O)C(c1ccccc1)c1ccccc1`, the Potency result in test [1], in test [4] and in test [5] was “inactive” throughout. The Potency in test [2] is 20 µM (active).
Take `CN(C)CCCNCCC#N`: the Potency entry in test [1], in test [6], in test [4] and in test [5] was “inactive” in each case.
For `C[N+](C)(C)CC(O)CCl` (centres undefined), the Potency entry in test [1], in test [6], in test [3], in test [4] and in test [5] was “inactive” in each case.
For the compound `CC(=O)c1ccc(OCC(=O)N2CCCCC2)cc1`, the Potency entry in test [1], in test [6], in test [3], in test [4] and in test [5] was “inactive” throughout.
As for `CCCCCCCCCCCCC1CO1` (centres undefined), the Potency entry in test [1], in test [2], in test [3], in test [4] and in test [5] was “inactive” each time.
Take `CCC(CO)CO`: the Potency entry in test [1], in test [2], in test [4] and in test [5] was “inactive” in each case.
Take `COc1cc(C=O)ccc1OC(=O)C(C)C`: the Potency entry in test [1], in test [4] and in test [5] was “inactive” throughout. The Potency in test [2] was 39.9 µM (active).
Take `CC(=O)OC(C)(C)Cc1ccccc1`: the Potency entry in test [1], in test [2], in test [3], in test [4] and in test [5] was “inactive” each time.
Turning to `O=S1(=O)CCCC1`, the Potency result in test [1], in test [2], in test [4] and in test [5] was “inactive” each time. For the same compound, in test [3], the Potency is 40.2 µM (active).
Regarding `C[Si]1(C)N[Si](C)(C)N[Si](C)(C)N1`, the Potency entry in test [1] and in test [4] was “inactive” throughout. Besides, the results for the Potency in test [2] and in test [5] were 50.2 µM (active) and 6.33 µM (active), respectively.
As to `C=C(C)C(=O)OC`, the Potency result in test [1], in test [6], in test [3], in test [4] and in test [5] was “inactive” throughout.
